Measurements: PubChem BioAssay (NCI)
“And” between values parts separate entries of the source, which are not always exact repeats. Equal entries are not always repeated. The panel holds about 83,000 compounds, 20% with a hit somewhere; the sample as a whole holds those more often.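 Cell lines were cultured in 96-well plates, exposed to a single compound concentration, and assessed for percent growth 48 hours later.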 The source made the active and inactive calls. How the source made its calls: active means growth percent below 10; inactive means the rest.

System: MDA-MB-468 breast
Assay: NCI-60 one-dose screen, 48 h (100 = growth as untreated, 0 = no growth, -100 = all killed)
Conditions: 10 µM unless noted

SMILES | growth
CC(=O)OC[C@]12CC[C@@H](C(=O)CBr)[C@@H]1[C@H]1CC[C@@H]3[C@@]4(C)CC[C@H](OC(C)=O)C(C)(C)[C@@H]4CC[C@@]3(C)[C@]1(C)CC2 | 108% (inactive)
C=C1C(=O)O[C@H]2[C@H]1CC/C(COC(=O)c1cn(C)c3ccccc13)=C\CC[C@@]1(C)O[C@@H]21 | -66.4% (active)
COc1ccc(-c2nc(N/N=C/c3cccc(O)c3)nc(N3CCOCC3)c2C#N)cc1 | 87.1% (inactive)
c1ccc2cc(C[n+]3ccn(CCCCCCn4cc[n+](Cc5ccc6ccccc6c5)c4)c3)ccc2c1 | 10.1% (inactive)
O=C(Nc1ncc(Cc2cc(C(F)(F)F)ccc2Cl)s1)c1cccs1 | -0.706% (active)
COc1cc(-c2nn(C)nc2-c2cc3ccccc3s2)cc(OC)c1OC | 39.8% (inactive)
O=C(Nc1ccc(F)cc1F)c1cc(Br)ccc1O | -19.6% (active)
COc1cc2cc(NCc3ccncc3)nc(C)c2cc1OC | 87.7% (inactive)
CC(=O)N1C(=S)NC(=O)C1CC(C)C (configuration not stated) | 100% (inactive)
COC(=O)C1=COC(C)C2C[n+]3ccc4c([nH]c5ccccc54)c3CC12 (configuration not stated) | 94.2% (inactive) and 85.8% (inactive)
CCOC(=O)c1ccc(Nc2ccnc(SCC(=O)c3ccc(C#N)cc3)n2)cc1 | 48.1% (inactive)
CCN1CCN(C(=O)[C@]23CCC(C)(C)C[C@H]2C2=CC[C@@H]4[C@@]5(C)CC/C(=N/O)C(C)(C)[C@@H]5CC[C@@]4(C)[C@]2(C)CC3)CC1 | 47% (inactive)
Cc1cc(C2=NNC(=O)Cc3cc4c(cc32)OCCO4)cc(C)c1N | 9.52% (active)
O=C(/C(=C/c1cccc([N+](=O)[O-])c1)c1ccccc1)c1ccccc1 | 38.2% (inactive)
CN1C(=O)C(N=Nc2ccc([N+](=O)[O-])cc2)SC1=S (configuration not stated) | 84.6% (inactive) and 85.1% (inactive)
CCNc1nnnn1CC | 101% (inactive)
Nc1nc(SCC#CCCl)c2[nH]cnc2n1 | -6.97% (active)
Cc1ccc(S(=O)(=O)NCCCNc2nccc(-c3c(-c4ccccc4)nc4sccn34)n2)cc1 | 53.8% (inactive)
COc1ccc2oc(=O)cc(C(c3ccc[nH]3)c3ccc[nH]3)c2c1 | 5.5% (active)
CC(C)=CCc1c2c(c(O)c3c1O[C@]14C(=C[C@@H]5C[C@H]1C(C)(C)O[C@@]4(C/C=C(/C)C(=O)O)C5=O)C3=O)CC(O)C(C)(C)O2 (some centres not stated) | -55.7% (active)
Oc1ccc2c(c1)CCc1ccccc1-2 | 105% (inactive)
CC(=O)OC1CCC2(C)C(CCC3C4CC=C(C(C)=O)C4(C)OC(=O)CC32)C1 (configuration not stated) | -72.4% (active)
N/C(=N\c1nc2ccccc2s1)NC(=O)Nc1ccccc1 | 31.4% (inactive)
CCN(CC)c1ccc(/C=C2/NC(=O)NC2=O)cc1 | 37.8% (inactive)
O=C(O)c1cccc([N+](=O)[O-])c1/C=C/c1ccccc1 | 102% (inactive)
C1=C\COCc2cc(ccc2OCCN2CCCC2)Nc2nccc(n2)-c2cccc(c2)COC/1 | -53.7% (active)
CCOC(=O)c1c2c(c(C)n1Cc1ccccc1)-c1nc(N)ncc1CC2 | 100% (inactive)
